# According to publication PMC7862700, “An all-to-all approach to the identification of sequence-specific readers for epigenetic DNA modifications on cytosine”:
# What was measured:
# Test in all cases: DAPPL (digital affinity profiling via proximity ligation, sequencing); 10 mM Tris-HCl pH 7.5, 50 mM NaCl, 1 mM DTT, 4% glycerol, room temperature, 30 min; GST-TFs on glutathione beads, 16-mer random dsDNA library, 0.1% formaldehyde crosslink after washing; high values mean tight binding
# [1] = target: T1, FLI1 (Homo sapiens, UniProt Q01543 1-452); conditions: protein: recombinant; tags: N-terminal GST; dsDNA, one strand shown
# T1 sequence: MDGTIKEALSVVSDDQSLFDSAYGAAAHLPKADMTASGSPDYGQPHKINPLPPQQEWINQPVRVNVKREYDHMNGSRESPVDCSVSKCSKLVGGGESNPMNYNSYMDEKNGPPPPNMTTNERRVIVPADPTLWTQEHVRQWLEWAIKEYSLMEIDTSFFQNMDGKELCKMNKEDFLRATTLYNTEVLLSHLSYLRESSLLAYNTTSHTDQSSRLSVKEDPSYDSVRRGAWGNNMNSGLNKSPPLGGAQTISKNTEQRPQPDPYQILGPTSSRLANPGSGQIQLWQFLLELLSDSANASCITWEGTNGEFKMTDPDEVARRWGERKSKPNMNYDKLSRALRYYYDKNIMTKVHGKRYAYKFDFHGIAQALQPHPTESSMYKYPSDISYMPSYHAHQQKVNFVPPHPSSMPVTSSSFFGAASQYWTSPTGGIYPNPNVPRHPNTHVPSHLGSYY
# How it was run: (§1)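 A tag-only sample was pooled with DNA-barcoded human transcription factors that had been expressed in yeast as GST fusions and captured on glutathione beads. The pools were incubated for 30 min at room temperature with 200 nmole of a random double-stranded 16-mer DNA library in Tris/NaCl/DTT/glycerol buffer, then washed, crosslinked with 0.1% formaldehyde, proximity-ligated (BsaI/T4 ligase, 1 h, 37 °C), PCR-amplified and sequenced on an Illumina NextSeq500. Binding signal is each hexamer's read frequency for a factor divided by its frequency for the tag-only sample.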
# [2] = target: T2, ELK1 (Homo sapiens, UniProt P19419 1-428); conditions: protein: recombinant; tags: N-terminal GST; dsDNA, one strand shown
# T2 sequence: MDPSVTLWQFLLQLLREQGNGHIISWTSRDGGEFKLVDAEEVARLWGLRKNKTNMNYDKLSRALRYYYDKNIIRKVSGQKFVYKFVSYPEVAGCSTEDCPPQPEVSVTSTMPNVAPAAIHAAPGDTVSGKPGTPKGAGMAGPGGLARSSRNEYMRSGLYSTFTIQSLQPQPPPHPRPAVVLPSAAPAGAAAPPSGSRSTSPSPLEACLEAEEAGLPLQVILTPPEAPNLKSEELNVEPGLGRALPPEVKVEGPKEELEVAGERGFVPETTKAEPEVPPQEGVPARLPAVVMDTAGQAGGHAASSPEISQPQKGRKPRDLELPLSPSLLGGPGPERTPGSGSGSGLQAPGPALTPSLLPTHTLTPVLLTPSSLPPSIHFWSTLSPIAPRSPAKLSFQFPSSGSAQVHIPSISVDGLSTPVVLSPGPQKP
# How it was run: as §1
# [3] = target: T3, GABPA (Homo sapiens, UniProt Q06546 1-454); conditions: protein: recombinant; tags: N-terminal GST; dsDNA, one strand shown
# T3 sequence: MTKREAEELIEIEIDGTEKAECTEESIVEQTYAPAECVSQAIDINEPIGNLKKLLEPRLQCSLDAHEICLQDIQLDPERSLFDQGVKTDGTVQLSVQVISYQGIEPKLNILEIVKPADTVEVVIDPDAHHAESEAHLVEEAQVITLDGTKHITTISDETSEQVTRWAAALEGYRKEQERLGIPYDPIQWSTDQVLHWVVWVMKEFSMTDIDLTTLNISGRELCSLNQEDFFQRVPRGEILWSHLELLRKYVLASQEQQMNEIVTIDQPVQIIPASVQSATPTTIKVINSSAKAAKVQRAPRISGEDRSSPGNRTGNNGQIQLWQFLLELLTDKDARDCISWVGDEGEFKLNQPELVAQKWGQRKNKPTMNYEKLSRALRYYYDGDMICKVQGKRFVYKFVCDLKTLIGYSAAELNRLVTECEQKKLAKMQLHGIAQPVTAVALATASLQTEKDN
# How it was run: as §1
# [4] = target: T4, ERG (Homo sapiens, UniProt P11308 1-479); conditions: protein: recombinant; tags: N-terminal GST; dsDNA, one strand shown
# T4 sequence: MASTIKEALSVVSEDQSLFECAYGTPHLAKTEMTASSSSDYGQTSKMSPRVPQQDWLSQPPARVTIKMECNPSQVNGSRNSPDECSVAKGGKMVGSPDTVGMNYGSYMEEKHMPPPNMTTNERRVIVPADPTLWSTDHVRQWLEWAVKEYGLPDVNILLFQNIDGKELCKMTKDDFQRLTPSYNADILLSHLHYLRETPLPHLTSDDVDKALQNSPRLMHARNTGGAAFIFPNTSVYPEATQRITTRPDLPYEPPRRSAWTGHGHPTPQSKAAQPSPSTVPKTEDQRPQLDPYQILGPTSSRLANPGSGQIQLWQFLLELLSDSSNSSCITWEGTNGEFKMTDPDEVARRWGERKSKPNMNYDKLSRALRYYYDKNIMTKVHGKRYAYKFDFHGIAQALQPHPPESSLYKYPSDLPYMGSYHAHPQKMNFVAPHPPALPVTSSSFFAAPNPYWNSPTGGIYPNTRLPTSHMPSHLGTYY
# How it was run: as §1
# [5] = target: ELF1 (Homo sapiens, UniProt P32519 1-619); conditions: protein: recombinant; tags: N-terminal GST; dsDNA, one strand shown
# Chain of ELF1 (P32519 whole entry): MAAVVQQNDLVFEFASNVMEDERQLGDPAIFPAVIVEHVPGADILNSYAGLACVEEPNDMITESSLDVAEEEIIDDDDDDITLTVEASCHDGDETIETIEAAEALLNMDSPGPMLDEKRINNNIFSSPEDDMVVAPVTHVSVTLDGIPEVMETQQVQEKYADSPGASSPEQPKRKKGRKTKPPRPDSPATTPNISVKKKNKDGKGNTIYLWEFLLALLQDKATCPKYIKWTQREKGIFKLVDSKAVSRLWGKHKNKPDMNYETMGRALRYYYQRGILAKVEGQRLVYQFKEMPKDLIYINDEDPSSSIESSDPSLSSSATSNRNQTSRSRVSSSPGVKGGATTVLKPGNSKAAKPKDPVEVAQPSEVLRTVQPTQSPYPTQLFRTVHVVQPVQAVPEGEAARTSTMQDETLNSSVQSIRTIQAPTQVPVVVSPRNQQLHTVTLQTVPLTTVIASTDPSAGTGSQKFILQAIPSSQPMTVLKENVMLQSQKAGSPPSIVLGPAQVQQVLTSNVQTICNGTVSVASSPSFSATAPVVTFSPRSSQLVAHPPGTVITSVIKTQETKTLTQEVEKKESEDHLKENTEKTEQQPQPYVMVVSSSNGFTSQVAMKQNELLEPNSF
# How it was run: as §1
# [6] = target: T5, EHF (Homo sapiens, UniProt Q9NZC4 1-300); conditions: protein: recombinant; tags: N-terminal GST; dsDNA, one strand shown
# T5 sequence: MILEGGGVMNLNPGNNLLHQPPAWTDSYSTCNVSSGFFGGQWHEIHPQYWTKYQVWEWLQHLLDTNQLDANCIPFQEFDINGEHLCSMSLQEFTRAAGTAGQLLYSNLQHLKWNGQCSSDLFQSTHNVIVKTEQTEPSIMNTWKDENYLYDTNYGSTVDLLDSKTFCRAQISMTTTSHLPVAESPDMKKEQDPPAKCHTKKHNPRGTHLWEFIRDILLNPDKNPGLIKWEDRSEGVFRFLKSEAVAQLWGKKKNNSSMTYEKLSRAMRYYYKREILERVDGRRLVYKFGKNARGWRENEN
# How it was run: as §1
# [7] = target: SPI1 (Homo sapiens, UniProt P17947 1-270); conditions: protein: recombinant; tags: N-terminal GST; dsDNA, one strand shown
# How it was run: as §1
# [8] = target: T6, ELK3 (Homo sapiens, UniProt P41970 1-407); conditions: protein: recombinant; tags: N-terminal GST; dsDNA, one strand shown
# T6 sequence: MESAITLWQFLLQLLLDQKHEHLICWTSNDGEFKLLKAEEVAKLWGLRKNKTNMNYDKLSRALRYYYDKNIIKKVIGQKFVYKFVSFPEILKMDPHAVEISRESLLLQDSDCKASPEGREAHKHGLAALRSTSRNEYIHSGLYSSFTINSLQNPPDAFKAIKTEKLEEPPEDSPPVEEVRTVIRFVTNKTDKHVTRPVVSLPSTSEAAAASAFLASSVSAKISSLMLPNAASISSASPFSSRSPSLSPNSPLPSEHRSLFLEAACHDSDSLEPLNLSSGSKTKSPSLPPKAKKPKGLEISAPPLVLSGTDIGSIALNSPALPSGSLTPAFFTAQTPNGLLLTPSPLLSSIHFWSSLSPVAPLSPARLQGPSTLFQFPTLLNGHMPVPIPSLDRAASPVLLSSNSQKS
# How it was run: as §1
# [9] = target: ETV5 (Homo sapiens, UniProt P41161 1-510); conditions: protein: recombinant; tags: N-terminal GST; dsDNA, one strand shown
# Chain of ETV5 (P41161 whole entry): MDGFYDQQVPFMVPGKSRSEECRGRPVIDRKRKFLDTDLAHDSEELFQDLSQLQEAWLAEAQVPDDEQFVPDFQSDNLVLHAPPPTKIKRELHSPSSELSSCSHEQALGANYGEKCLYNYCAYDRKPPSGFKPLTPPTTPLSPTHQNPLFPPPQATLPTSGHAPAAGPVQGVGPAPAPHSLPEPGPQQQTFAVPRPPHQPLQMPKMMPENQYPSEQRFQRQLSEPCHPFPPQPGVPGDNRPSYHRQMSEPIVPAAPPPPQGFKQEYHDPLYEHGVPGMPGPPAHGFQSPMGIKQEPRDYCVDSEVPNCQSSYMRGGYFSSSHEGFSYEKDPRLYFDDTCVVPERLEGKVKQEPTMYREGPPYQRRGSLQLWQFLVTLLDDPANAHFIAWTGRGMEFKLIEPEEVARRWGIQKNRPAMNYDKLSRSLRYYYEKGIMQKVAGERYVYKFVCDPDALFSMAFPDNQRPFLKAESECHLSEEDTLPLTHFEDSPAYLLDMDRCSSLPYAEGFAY
# How it was run: as §1
# [10] = target: HSF1 (Homo sapiens, UniProt Q00613 1-529); conditions: protein: recombinant; tags: N-terminal GST; chain copies: 3; dsDNA, one strand shown
# Chain of HSF1 (Q00613 whole entry): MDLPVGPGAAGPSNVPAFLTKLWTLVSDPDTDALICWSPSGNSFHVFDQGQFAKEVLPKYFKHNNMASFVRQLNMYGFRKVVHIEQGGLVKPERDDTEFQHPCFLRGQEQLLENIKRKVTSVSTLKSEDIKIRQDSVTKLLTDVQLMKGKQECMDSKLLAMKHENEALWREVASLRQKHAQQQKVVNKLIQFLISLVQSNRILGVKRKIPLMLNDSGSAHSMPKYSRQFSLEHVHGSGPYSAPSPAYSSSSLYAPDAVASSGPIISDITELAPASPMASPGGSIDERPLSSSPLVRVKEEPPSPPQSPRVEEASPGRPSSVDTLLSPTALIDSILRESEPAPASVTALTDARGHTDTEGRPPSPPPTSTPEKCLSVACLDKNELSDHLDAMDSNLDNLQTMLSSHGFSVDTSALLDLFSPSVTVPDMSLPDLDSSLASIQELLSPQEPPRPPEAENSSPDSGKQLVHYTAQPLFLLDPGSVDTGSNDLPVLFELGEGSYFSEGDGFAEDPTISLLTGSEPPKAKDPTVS
# How it was run: as §1
# [11] = target: T7, SPIC (Homo sapiens, UniProt Q8N5J4 1-248); conditions: protein: recombinant; tags: N-terminal GST; dsDNA, one strand shown
# T7 sequence: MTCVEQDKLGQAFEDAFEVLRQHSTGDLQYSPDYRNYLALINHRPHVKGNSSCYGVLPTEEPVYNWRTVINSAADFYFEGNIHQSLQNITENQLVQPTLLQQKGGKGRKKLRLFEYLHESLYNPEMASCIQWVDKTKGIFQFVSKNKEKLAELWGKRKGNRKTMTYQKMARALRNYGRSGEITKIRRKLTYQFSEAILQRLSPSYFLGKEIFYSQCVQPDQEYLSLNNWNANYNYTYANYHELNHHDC
# How it was run: as §1
# [12] = target: ELF4 (Homo sapiens, UniProt Q99607 1-663); conditions: protein: recombinant; tags: N-terminal GST; dsDNA, one strand shown
# Chain of ELF4 (Q99607 whole entry): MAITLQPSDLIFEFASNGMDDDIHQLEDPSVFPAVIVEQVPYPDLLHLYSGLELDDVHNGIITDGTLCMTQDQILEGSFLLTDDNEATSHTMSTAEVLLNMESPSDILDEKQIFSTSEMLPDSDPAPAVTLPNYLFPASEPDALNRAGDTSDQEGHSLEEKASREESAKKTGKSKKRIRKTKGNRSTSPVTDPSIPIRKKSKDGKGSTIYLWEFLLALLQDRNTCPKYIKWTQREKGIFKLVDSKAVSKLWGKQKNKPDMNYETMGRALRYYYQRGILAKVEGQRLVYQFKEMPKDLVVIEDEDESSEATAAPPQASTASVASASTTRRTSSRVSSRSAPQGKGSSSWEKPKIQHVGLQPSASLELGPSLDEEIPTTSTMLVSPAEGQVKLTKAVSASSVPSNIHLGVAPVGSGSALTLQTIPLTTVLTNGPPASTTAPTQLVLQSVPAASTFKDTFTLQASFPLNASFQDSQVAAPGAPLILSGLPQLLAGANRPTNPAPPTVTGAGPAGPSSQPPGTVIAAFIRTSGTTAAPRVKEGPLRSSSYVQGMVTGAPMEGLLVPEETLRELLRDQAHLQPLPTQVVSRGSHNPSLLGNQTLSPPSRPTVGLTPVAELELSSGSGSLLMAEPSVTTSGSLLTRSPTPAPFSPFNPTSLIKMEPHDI
# How it was run: as §1
# [13] = target: T8, ELK4 (Homo sapiens, UniProt P28324-2 1-405); conditions: protein: recombinant; tags: N-terminal GST; dsDNA, one strand shown
# T8 sequence: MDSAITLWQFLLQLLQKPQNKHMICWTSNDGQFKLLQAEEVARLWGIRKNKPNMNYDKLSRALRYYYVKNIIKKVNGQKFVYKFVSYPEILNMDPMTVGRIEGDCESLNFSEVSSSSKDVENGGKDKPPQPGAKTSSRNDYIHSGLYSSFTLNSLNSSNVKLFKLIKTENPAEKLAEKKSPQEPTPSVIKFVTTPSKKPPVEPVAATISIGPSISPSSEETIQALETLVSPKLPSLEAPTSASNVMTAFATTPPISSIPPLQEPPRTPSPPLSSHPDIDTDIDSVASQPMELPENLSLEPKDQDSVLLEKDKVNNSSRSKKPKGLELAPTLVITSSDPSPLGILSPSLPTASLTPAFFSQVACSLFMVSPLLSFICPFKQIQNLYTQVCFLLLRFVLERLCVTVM
# How it was run: as §1
# [14] = target: T9, ETV2 (Homo sapiens, UniProt O00321 1-342); conditions: protein: recombinant; tags: N-terminal GST; dsDNA, one strand shown
# T9 sequence: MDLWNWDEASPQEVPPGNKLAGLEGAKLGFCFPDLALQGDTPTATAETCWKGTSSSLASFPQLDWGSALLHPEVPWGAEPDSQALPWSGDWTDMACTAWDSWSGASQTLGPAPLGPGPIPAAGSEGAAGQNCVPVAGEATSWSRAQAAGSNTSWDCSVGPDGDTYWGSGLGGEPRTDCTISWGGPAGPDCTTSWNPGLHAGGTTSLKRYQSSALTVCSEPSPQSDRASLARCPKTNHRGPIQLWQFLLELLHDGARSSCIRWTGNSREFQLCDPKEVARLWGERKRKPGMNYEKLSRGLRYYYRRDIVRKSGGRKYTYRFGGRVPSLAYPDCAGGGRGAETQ
# How it was run: as §1
# [15] = target: T10, ELF3 (Homo sapiens, UniProt P78545 1-371); conditions: protein: recombinant; tags: N-terminal GST; dsDNA, one strand shown
# T10 sequence: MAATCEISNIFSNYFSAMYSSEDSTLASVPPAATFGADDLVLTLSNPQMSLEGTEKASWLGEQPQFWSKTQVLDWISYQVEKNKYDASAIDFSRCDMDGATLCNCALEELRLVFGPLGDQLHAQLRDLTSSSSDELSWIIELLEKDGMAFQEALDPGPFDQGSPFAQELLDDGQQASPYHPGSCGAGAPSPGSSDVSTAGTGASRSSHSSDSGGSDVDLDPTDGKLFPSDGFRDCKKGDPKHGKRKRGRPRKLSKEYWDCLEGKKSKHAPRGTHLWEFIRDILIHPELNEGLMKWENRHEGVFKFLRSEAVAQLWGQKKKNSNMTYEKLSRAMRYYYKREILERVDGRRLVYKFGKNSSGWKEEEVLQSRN
# How it was run: as §1
# [16] = target: CRX (Homo sapiens, UniProt O43186 1-299); conditions: protein: recombinant; tags: N-terminal GST; dsDNA, one strand shown
# Chain of CRX (O43186 whole entry): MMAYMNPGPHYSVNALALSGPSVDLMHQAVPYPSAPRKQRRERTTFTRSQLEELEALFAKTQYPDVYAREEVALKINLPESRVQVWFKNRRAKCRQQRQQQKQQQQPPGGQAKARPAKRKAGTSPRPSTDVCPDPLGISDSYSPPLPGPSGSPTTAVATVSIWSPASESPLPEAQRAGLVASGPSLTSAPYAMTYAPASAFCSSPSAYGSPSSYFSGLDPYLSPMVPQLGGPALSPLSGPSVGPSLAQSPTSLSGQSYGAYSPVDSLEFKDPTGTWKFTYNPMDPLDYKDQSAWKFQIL
# How it was run: as §1
# [17] = target: ETV1 (Homo sapiens, UniProt P50549 1-477); conditions: protein: recombinant; tags: N-terminal GST; dsDNA, one strand shown
# Chain of ETV1 (P50549 whole entry): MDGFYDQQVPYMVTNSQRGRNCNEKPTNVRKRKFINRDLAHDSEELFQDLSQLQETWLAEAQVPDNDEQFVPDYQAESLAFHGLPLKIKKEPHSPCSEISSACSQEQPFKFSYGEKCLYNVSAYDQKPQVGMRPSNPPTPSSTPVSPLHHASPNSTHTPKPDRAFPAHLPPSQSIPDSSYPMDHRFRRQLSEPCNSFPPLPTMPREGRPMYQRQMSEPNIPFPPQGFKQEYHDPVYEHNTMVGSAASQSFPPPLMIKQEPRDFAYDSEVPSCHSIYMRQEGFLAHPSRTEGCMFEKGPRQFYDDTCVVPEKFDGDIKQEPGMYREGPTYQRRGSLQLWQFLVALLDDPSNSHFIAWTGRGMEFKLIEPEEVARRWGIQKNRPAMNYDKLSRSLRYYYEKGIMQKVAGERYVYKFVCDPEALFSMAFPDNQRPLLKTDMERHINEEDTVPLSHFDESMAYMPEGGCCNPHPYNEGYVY
# How it was run: as §1
sequence,measurement,setting,value
AAGAAG,binding signal,[1],"1.05 fold enrichment (6-mer frequency, TF over GST control)"
same,binding signal,[2],"1.09 fold enrichment (6-mer frequency, TF over GST control)"
same,binding signal,[3],"1.01 fold enrichment (6-mer frequency, TF over GST control)"
same,binding signal,[4],"1.06 fold enrichment (6-mer frequency, TF over GST control)"
same,binding signal,[5],"1.05 fold enrichment (6-mer frequency, TF over GST control)"
same,binding signal,[6],"1.07 fold enrichment (6-mer frequency, TF over GST control)"
same,binding signal,[7],"1.13 fold enrichment (6-mer frequency, TF over GST control)"
same,binding signal,[8],"1.05 fold enrichment (6-mer frequency, TF over GST control)"
same,binding signal,[9],"1.08 fold enrichment (6-mer frequency, TF over GST control)"
same,binding signal,[10],"1.44 fold enrichment (6-mer frequency, TF over GST control)"
same,binding signal,[11],"1.23 fold enrichment (6-mer frequency, TF over GST control)"
same,binding signal,[12],"1.06 fold enrichment (6-mer frequency, TF over GST control)"
same,binding signal,[13],"1.18 fold enrichment (6-mer frequency, TF over GST control)"
same,binding signal,[14],"1.19 fold enrichment (6-mer frequency, TF over GST control)"
same,binding signal,[15],"1.26 fold enrichment (6-mer frequency, TF over GST control)"
same,binding signal,[16],"1.21 fold enrichment (6-mer frequency, TF over GST control)"
same,binding signal,[17],"1.1 fold enrichment (6-mer frequency, TF over GST control)"
